Compounds without any hit were thinned out: in the full panel of roughly 83,000, 20% have a hit.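 Cell lines were cultured in 96-well plates, exposed to a single compound concentration, and assessed for percent growth 48 hours later.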 Unmarked numbers belong to inactive results. The source made the active and inactive calls. How the source made its calls: active means growth percent below 10; inactive means the rest.
Columns and labels:
Experiment in all cases: NCI-60 one-dose screen, 48 h (100 = growth as untreated, 0 = no growth, -100 = all killed)
Conditions in all cases: 10 µM unless noted
RPMI-8226 leukemia = test system: RPMI-8226 leukemia
OVCAR-8 ovarian = test system: OVCAR-8 ovarian
OVCAR-5 ovarian = test system: OVCAR-5 ovarian
OVCAR-4 ovarian = test system: OVCAR-4 ovarian
SK-OV-3 ovarian = test system: SK-OV-3 ovarian
IGROV1 ovarian = test system: IGROV1 ovarian
OVCAR-3 ovarian = test system: OVCAR-3 ovarian
HS 578T breast = test system: HS 578T breast
NCI/ADR-RES ovarian = test system: NCI/ADR-RES ovarian
T-47D breast = test system: T-47D breast
MDA-MB-435 melanoma = test system: MDA-MB-435 melanoma
SW-620 colon = test system: SW-620 colon
MCF7 breast = test system: MCF7 breast
HCT-116 colon = test system: HCT-116 colon
HCC-2998 colon = test system: HCC-2998 colon
KM12 colon = test system: KM12 colon
MDA-MB-468 breast = test system: MDA-MB-468 breast
BT-549 breast = test system: BT-549 breast
SR leukemia = test system: SR leukemia

SMILES | growth (RPMI-8226 leukemia) | growth (OVCAR-8 ovarian) | growth (OVCAR-5 ovarian) | growth (OVCAR-4 ovarian) | growth (SK-OV-3 ovarian) | growth (IGROV1 ovarian) | growth (OVCAR-3 ovarian) | growth (HS 578T breast) | growth (NCI/ADR-RES ovarian) | growth (T-47D breast) | growth (MDA-MB-435 melanoma) | growth (SW-620 colon) | growth (MCF7 breast) | growth (HCT-116 colon) | growth (HCC-2998 colon) | growth (KM12 colon) | growth (MDA-MB-468 breast) | growth (BT-549 breast) | growth (SR leukemia)
COc1ccc(C(=O)/C=C/c2cccc(Cl)c2Cl)cc1S(N)(=O)=O | -8.84% (active) | -64% (active) | -7.8% (active) | 35.9% | 43.3% | 10.1% | -56.1% (active) | 35.6% | 13.3% | -17.3% (active) | 14.3% | -47.3% (active) | -39.7% (active) | -98% (active) | -48.5% (active) | -62.3% (active) | -16.4% (active) |  | 
COc1cc2c(c(OC)c1OC)C(=O)CC(c1cccc(NC(=O)c3cc([N+](=O)[O-])ccc3Cl)c1)O2 (stereo not drawn) | 30.3% | -11.6% (active) | 67.2% | 57.2% | 57.1% | 12.5% | 16% | 15.1% | 15% | 23.6% | 28.5% | -6.32% (active) | 11.7% | -66.1% (active) | 33% | -54.7% (active) | -13.7% (active) | -11% (active) | 
CCN1CCN(Cc2ccc(C(=O)Nc3cccc(C#Cc4cccc5[nH]nc(N)c45)c3)cc2C(F)(F)F)CC1 | -30.9% (active) | -96.8% (active) | -88.8% (active) | -24.8% (active) | -69.2% (active) | -44.7% (active) | -22.1% (active) | -15.8% (active) | -27% (active) | -67.2% (active) | -69.1% (active) | -50.5% (active) | -84.9% (active) | -86.8% (active) | -91.5% (active) | -73.2% (active) | -85.5% (active) |  | 
CSc1ccc(NC(=O)c2ccc3nn(/C(C#N)=C/c4ccccn4)nc3c2)cc1 |  | -44.2% (active) | -87.6% (active) | -57.2% (active) | -2.79% (active) | -87.4% (active) | -85% (active) |  | -35.7% (active) | -39.9% (active) | -70.8% (active) |  | -78.6% (active) | -73.9% (active) | -100% (active) | -68% (active) | -94% (active) | -97.9% (active) | -6.88% (active)
CCOC(=O)C1=C(N)N(c2ccccc2)C2=C(C(=O)CC(C)(C)C2)C1c1ccc(Cl)cc1Cl (stereo not drawn) |  | 36.7% | 56.9% | 25.3% | 34.5% | 59.4% | 33.3% |  | 23.6% | 20.9% | 29.5% |  | 9.22% (active) | 13.6% | 37.5% | 18.7% | 3.8% (active) | 33.4% | 10.1%
COc1cccc(/C=C/C(=O)c2ccc(OC)c(S(N)(=O)=O)c2)c1 | -9.86% (active) | 10.5% | 24.2% | 57.7% | 67.8% | 42.1% | 16.3% | 91.6% | 13.3% | 21% | 34.1% | 8.39% (active) | 7.97% (active) | -73.8% (active) | 29.7% | -41.6% (active) | 20% |  | 
CC1(C)CC[C@]2(C(=O)O)CC[C@]3(C)C(=CCC4[C@@]5(C)C[C@@H](O)[C@@H]6OC(c7ccco7)OC[C@@]6(C)C5CC[C@]43C)C2C1 (stereo partly drawn) |  | 26.9% | 65.4% | 47.9% |  | 31.6% | 20.5% | 31.2% |  | 46.4% | 12.2% | 23.6% | 21% | 11.8% | 34% | 17.3% | 8.23% (active) | 13.9% | 18.2%
COc1cc(OC)cc(C(=O)Nc2cccc(-c3cn(-c4ccc(S(N)(=O)=O)cc4)nn3)c2)c1 | 114% | 39.4% | 113% |  |  | 99.5% | 90.9% | 70.3% | 94.4% | 87.8% | 97.2% | 99.6% | 77.3% | 94% | 107% | 87.9% | 95.4% |  | 
COc1ccc(NC(=O)Cn2c(/C=C/c3cccc([N+](=O)[O-])c3)nc3ccccc3c2=O)cc1 |  | 43.3% | 118% | 44.7% | 42% | 104% | 50.7% | 66.8% | 70.8% | 69.2% | 99.8% | 92.6% | 46.8% | 55.4% | 112% | 77.5% | 83.6% |  | 
